# The entries come from a sample that favours the strongest signals as a whole.
# B1: SefD (Salmonella enterica), Q9L6K6 (protein)
# chain: GAYIIRGQNNSAHKLRIRIGGEDWQPDNSGIGMVSHSDFTNEFNIYYFGNGDIPVDTYLISIYATEIEL
# Tests used:
# Test in all cases: glycan array binding signal (z-score within array); higher = stronger binding
# Conditions in all cases: glycan notation: IUPAC condensed, linker removed
# [1] = molecular target: Fuc(a1-2)Gal(b1-3)[Fuc(a1-4)]GlcNAc(b1-2)Man(a1-3)[Fuc(a1-2)Gal(b1-3)[Fuc(a1-4)]GlcNAc(b1-2)Man(a1-6)]Man(b1-4)GlcNAc(b1-4)GlcNAc
# Procedure, shortened: (§1)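 The binding signal is a Z-score computed within each array. Data were drawn from 3228 arrays in the Consortium for Functional Glycomics database, restricted to those with a known protein sequence. Scores were averaged over arrays of the same protein sequence at different concentrations or buffers, and over linkers, and negative values can be taken as non-binding.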
# [2] = molecular target: Fuc(a1-2)Gal(b1-3)[Fuc(a1-4)]GlcNAc(b1-3)[Gal(b1-4)GlcNAc(b1-6)]Gal(b1-4)Glc
# Procedure, shortened: as §1
# [3] = molecular target: Fuc(a1-2)Gal(b1-4)GlcNAc(b1-3)Gal(b1-4)GlcNAc(b1-3)Gal(b1-4)GlcNAc
# Procedure, shortened: as §1
# [4] = molecular target: Fuc(a1-2)[Gal(a1-3)]Gal(b1-4)GlcNAc(b1-2)Man(a1-3)[Fuc(a1-2)[Gal(a1-3)]Gal(b1-4)GlcNAc(b1-2)Man(a1-6)]Man(b1-4)GlcNAc(b1-4)[Fuc(a1-6)]GlcNAc
# Procedure, shortened: as §1
# [5] = molecular target: Fuc(a1-2)[Gal(a1-3)]Gal(b1-4)[Fuc(a1-3)]GlcNAc
# Procedure, shortened: as §1
# [6] = molecular target: Fuc(a1-3)[Gal(b1-4)]Glc6S
# Procedure, shortened: as §1
# [7] = molecular target: Fuc(a1-3)[Gal(b1-4)]GlcNAc(b1-4)Gal(b1-4)[Fuc(a1-3)]GlcNAc(b1-4)Gal(b1-4)[Fuc(a1-3)]GlcNAc
# Procedure, shortened: as §1
# [8] = molecular target: Fuc(a1-4)GlcNAc
# Procedure, shortened: as §1
# [9] = molecular target: Gal(a1-4)Gal(b1-3)GlcNAc(b1-2)Man(a1-3)[Gal(a1-4)Gal(b1-3)GlcNAc(b1-2)Man(a1-6)]Man(b1-4)GlcNAc(b1-4)GlcNAc
# Procedure, shortened: as §1
# [10] = molecular target: Gal(a1-4)Gal(b1-4)Glc
# Procedure, shortened: as §1
# [11] = molecular target: Gal(b1-3)Gal(b1-4)GlcNAc
# Procedure, shortened: as §1
# [12] = molecular target: Gal(b1-4)GlcNAc(b1-2)[Gal(b1-4)GlcNAc(b1-6)]Man(a1-6)[Gal(b1-4)GlcNAc(b1-2)Man(a1-3)]Man(b1-4)GlcNAc(b1-4)GlcNAc
# Procedure, shortened: as §1
# [13] = molecular target: Gal(b1-4)GlcNAc(b1-3)[Gal(b1-4)GlcNAc(b1-6)]Gal(b1-4)GlcNAc
# Procedure, shortened: as §1
# [14] = molecular target: Gal(b1-4)GlcNAc(b1-3)[Gal(b1-4)GlcNAc(b1-6)]GalNAc
# Procedure, shortened: as §1
# [15] = molecular target: Gal6S(b1-4)Glc6S
# Procedure, shortened: as §1
# [16] = molecular target: GalNAc(a1-3)Fuc(a1-2)Gal(b1-4)GlcNAc(b1-3)[GalNAc(a1-3)Fuc(a1-2)Gal(b1-4)GlcNAc(b1-6)]GalNAc
# Procedure, shortened: as §1
# [17] = molecular target: GalNAc(b1-3)Gal(a1-6)Gal(b1-4)Glc
# Procedure, shortened: as §1
# [18] = molecular target: GalNAc(b1-3)GalNAc
# Procedure, shortened: as §1
# [19] = molecular target: Glc(a1-6)Glc(a1-6)Glc(a1-6)Glc
# Procedure, shortened: as §1
# [20] = molecular target: GlcA(b1-3)Gal
# Procedure, shortened: as §1
# [21] = molecular target: GlcNAc(b1-3)Gal(b1-3)GalNAc
# Procedure, shortened: as §1
# [22] = molecular target: GlcNAc(b1-3)GalNAc
# Procedure, shortened: as §1
# [23] = molecular target: GlcNAc(b1-3)[GlcNAc(b1-6)]GalNAc
# Procedure, shortened: as §1
# [24] = molecular target: GlcNAc(b1-4)GlcNAc
# Procedure, shortened: as §1
# [25] = molecular target: GlcNAc3Prop(b1-4)GlcNAc
# Procedure, shortened: as §1
# [26] = molecular target: Man(a1-2)Man(a1-3)[Man(a1-2)Man(a1-6)]Man(a1-6)[Man(a1-2)Man(a1-2)Man(a1-3)]Man(b1-4)GlcNAc(b1-4)GlcNAc
# Procedure, shortened: as §1
# [27] = molecular target: Neu5Ac(a2-3)Gal(b1-3)GalNAc(b1-4)[Neu5Ac(a2-3)]Gal(b1-4)Glc
# Procedure, shortened: as §1
# [28] = molecular target: Neu5Ac(a2-3)Gal(b1-3)GlcNAc
# Procedure, shortened: as §1
# [29] = molecular target: Neu5Ac(a2-3)Gal(b1-3)GlcNAc6S
# Procedure, shortened: as §1
# [30] = molecular target: Neu5Ac(a2-3)Gal(b1-3)[Neu5Ac(a2-6)]GalNAc
# Procedure, shortened: as §1
# [31] = molecular target: Neu5Ac(a2-3)Gal(b1-4)GlcNAc(b1-6)[Gal(b1-3)]GalNAc
# Procedure, shortened: as §1
# [32] = molecular target: Neu5Ac(a2-3)Gal(b1-4)[Fuc(a1-3)]GlcNAc(b1-3)GalNAc
# Procedure, shortened: as §1
# [33] = molecular target: Neu5Ac(a2-3)Gal(b1-4)[Fuc(a1-3)]GlcNAc(b1-6)[Gal(b1-3)]GalNAc
# Procedure, shortened: as §1
# [34] = molecular target: Neu5Ac(a2-6)Gal(b1-4)GlcNAc(b1-2)Man(a1-6)[GlcNAc(b1-2)Man(a1-3)]Man(b1-4)GlcNAc(b1-4)GlcNAc
# Procedure, shortened: as §1
# [35] = molecular target: Neu5Ac(a2-6)GlcNAc(b1-4)GlcNAc(b1-4)GlcNAc
# Procedure, shortened: as §1
# [36] = molecular target: Neu5Ac(a2-8)Neu5Ac(a2-3)Gal(b1-4)Glc
# Procedure, shortened: as §1
# [37] = molecular target: Neu5Ac(a2-8)Neu5Ac(a2-3)[Gal(b1-3)GalNAc(b1-4)]Gal(b1-4)Glc
# Procedure, shortened: as §1
binder,measurement,setting,value
B1,glycan array binding signal (z-score),[1],-0.362
same,glycan array binding signal (z-score),[2],5.83
same,glycan array binding signal (z-score),[3],-0.043
same,glycan array binding signal (z-score),[4],-0.413
same,glycan array binding signal (z-score),[5],-0.401
same,glycan array binding signal (z-score),[6],-0.328
same,glycan array binding signal (z-score),[7],-0.46
same,glycan array binding signal (z-score),[8],2.37
same,glycan array binding signal (z-score),[9],-0.091
same,glycan array binding signal (z-score),[10],-0.442
same,glycan array binding signal (z-score),[11],2.24
same,glycan array binding signal (z-score),[12],0.127
same,glycan array binding signal (z-score),[13],-0.614
same,glycan array binding signal (z-score),[14],-0.441
same,glycan array binding signal (z-score),[15],-0.435
same,glycan array binding signal (z-score),[16],5.38
same,glycan array binding signal (z-score),[17],-0.631
same,glycan array binding signal (z-score),[18],-0.05
same,glycan array binding signal (z-score),[19],-0.319
same,glycan array binding signal (z-score),[20],-0.456
same,glycan array binding signal (z-score),[21],-0.29
same,glycan array binding signal (z-score),[22],-0.427
same,glycan array binding signal (z-score),[23],-0.43
same,glycan array binding signal (z-score),[24],0.15
same,glycan array binding signal (z-score),[25],6.32
same,glycan array binding signal (z-score),[26],-0.324
same,glycan array binding signal (z-score),[27],-0.395
same,glycan array binding signal (z-score),[28],-0.336
same,glycan array binding signal (z-score),[29],-0.237
same,glycan array binding signal (z-score),[30],2.7
same,glycan array binding signal (z-score),[31],3.13
same,glycan array binding signal (z-score),[32],11.3
same,glycan array binding signal (z-score),[33],-0.092
same,glycan array binding signal (z-score),[34],-0.228
same,glycan array binding signal (z-score),[35],-0.293
same,glycan array binding signal (z-score),[36],0.431
same,glycan array binding signal (z-score),[37],0.969
